# Screening data: PubChem BioAssay, The Scripps Research Institute Molecular Screening Center
# The list is not random: actives were taken first. Their share in the collection is about 5.7%.
# hgDAF-12 ag = activates the H. glycines DAF-12 receptor ligand-binding domain | AID 687014 | activation, % at 6.8 µM | HEK293 GAL4-hgDAF12 UAS-luciferase reporter, agonist luminescence; normalized to butyrate control | actives 1.8% (n = 370,000);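 active means activation above a cutoff set at the mean of all screened compounds plus 3 SD, cut at about 10% in these data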;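 further: 0% = DMSO wells and 100% = sodium butyrate wells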
# AHR activator = human AHR activation; P35869; AHR-responsive luciferase reporter cells, luminescence; activation, % at 5 µM; actives 2.5% (n = 320,000); in the data active means activation above about 47%;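 further: 0% = vehicle wells and 100% = reference agonist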
# Target sequence (P35869 whole entry, looked up): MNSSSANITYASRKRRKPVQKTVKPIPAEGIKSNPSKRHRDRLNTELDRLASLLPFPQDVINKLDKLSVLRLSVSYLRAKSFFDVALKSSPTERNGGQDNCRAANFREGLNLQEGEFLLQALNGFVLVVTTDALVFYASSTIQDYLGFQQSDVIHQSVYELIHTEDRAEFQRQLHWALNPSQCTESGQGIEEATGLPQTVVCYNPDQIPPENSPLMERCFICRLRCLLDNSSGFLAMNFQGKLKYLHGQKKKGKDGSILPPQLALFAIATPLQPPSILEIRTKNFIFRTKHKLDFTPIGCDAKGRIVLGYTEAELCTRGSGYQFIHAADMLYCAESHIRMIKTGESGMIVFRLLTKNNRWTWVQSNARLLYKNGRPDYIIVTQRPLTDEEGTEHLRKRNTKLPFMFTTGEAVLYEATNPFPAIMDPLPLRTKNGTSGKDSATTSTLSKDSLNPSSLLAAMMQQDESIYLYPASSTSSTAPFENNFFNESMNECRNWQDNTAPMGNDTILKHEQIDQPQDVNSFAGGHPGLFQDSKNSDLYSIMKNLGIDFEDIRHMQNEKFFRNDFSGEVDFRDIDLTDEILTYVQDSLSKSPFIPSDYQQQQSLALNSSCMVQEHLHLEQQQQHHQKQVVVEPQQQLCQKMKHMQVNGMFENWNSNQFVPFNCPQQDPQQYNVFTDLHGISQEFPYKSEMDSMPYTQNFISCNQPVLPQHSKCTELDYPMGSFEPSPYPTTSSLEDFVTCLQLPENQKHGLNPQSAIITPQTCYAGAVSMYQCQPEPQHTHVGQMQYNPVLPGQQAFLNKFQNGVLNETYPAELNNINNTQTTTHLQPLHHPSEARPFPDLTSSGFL
# DAX1 inh-1 = blocks DAX1 repression of SF-1 activated StAR promoter. HEK293T StAR-luciferase reporter, SF-1/DAX-1 repression relief. inhibition, % at 6.8 µM. actives 1.1% (n = 370,000). AID 652010;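 active means inhibition above the mean over all tested compounds plus 3 SD, cut at about 3.6% in these data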;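 further: 0% = DAX-1 cells with DMSO and 100% = cells lacking DAX-1 with DMSO; higher inhibition means more luminescence from relief of DAX-1 repression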
# ssDAF-12 act = activates DAF-12 receptor from parasite S. stercoralis | HEK293 ssDAF-12/GRIP1 lit1-tk-luc reporter, luminescence; % of 3 µM dafachronic acid response | activation, % at 6.8 µM | actives 1% (n = 370,000) | AID 652126;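 active means activation above the mean over all tested compounds plus 3 SD, cut at about 0.9% in these data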;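 further: 0% = DMSO-only wells and 100% = 3 µM delta7-dafachronic acid wells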
# DAX1 inh-2 = NR0B1 (DAX1) inhibition | P51843 | HEK293 Gal4-DAX1 luciferase reporter, luminescence | inhibition, % at 6.75 µM | actives 0.99% (n = 340,000);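 active means inhibition above the mean over all tested compounds plus 3 SD, cut at about 4.2% in these data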;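 further: 0% = DAX1-transfected cells with DMSO and 100% = empty-vector control cells with DMSO; inhibition shows as a rise in luminescence from relieved DAX1 repression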
# hcDAF12 agonist = H. contortus DAF-12 activation, primary screen. HEK293 hcDAF-12 lit1-tk-luc reporter, luminescence; 0% DMSO, 100% Δ7-dafachronic acid. activation, % at 6.8 µM. actives 1.4% (n = 370,000);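 active means activation above the mean of all tested compounds plus 3 SD, cut at about 5.5% in these data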;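 further: 100% = response to 3 µM Δ7-dafachronic acid high control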
# * = called active by the depositor; . = no result shown.
SMILES,hgDAF-12 ag,AHR activator,DAX1 inh-1,ssDAF-12 act,DAX1 inh-2,hcDAF12 agonist
CCOCCCNC(=O)c1c[nH]c2ccc(OCC)cc2c1=O,1.0,51.3*,-0.7,-1.6,0.6,-2.4
CN(C)CCn1c(SCc2ccccc2C#N)nc2c(sc3ccccc32)c1=O,-0.1,22.6,0.0,-1.0,2.2,1.6
COc1ccc(Br)cc1CNC(=O)c1ccc2c(c1)N(C)CCS2,1.5,49.2*,0.2,-1.0,-0.9,-0.8
Nc1c(C(=O)N/N=C/c2ccc(F)cc2)oc2nc(-c3ccccc3)cc(-c3ccco3)c12,-0.8,56.9*,0.3,-0.7,0.6,2.4
c1ccc2c(NCCc3c[nH]c4ccccc34)c3ccccc3nc2c1,6.0,45.8,-0.4,-0.3,-1.7,4.7
Cc1ccc([N+](=O)[O-])cc1N/C=C1\CCCCC1=O,4.7,-1.4,-1.0,-0.9,-1.0,-2.2
CCC(Sc1nc2n[nH]c(C)c2c(=N)n1-c1cccc(Cl)c1)C(=O)NCCOC (configuration not stated),-2.6,63.2*,-1.8,-1.1,0.5,-2.6
CCOc1ccc2nc(NC(=O)c3ccccn3)sc2c1,-5.7,-8.1,-1.8,-1.4,-4.3,2.3
Cn1c(O)c(/C=N/Nc2ccccc2)c(=O)n(C)c1=O,1.3,58.4*,0.3,-1.3,-1.0,1.0
CCOC(=O)CC1Sc2ccccc2NC1=O (configuration not stated),.,0.9,.,.,-0.4,.
CCOC(=O)c1cn(Cc2ccc(Br)cc2)nn1,0.4,1.1,-0.2,-1.6,2.2,-2.6
Cc1cc(C(=O)N/N=C/c2cccc(Cl)c2Cl)no1,7.0,47.1*,0.2,-0.8,1.4,1.2
CCC(=O)Nc1cccc(C(=O)c2ccc(C)c(C)c2)c1,-5.3,-10.2,-1.6,-2.8,-0.9,-3.1
CCn1c(CNc2ccc(F)cc2)nnc1SCC#N,1.9,21.5,0.6,-0.1,-0.8,3.2
O=C(Nc1ccc(NC(=O)C23CC4CC(CC(C4)C2)C3)cn1)c1ccco1,10.8*,0.0,1.4,0.8,3.3,3.2
CCC(C)/C(C)=N/NC(=O)c1ccc(COc2ccc(Cl)c(C)c2)cc1 (configuration not stated),8.0,2.7,0.5,-0.9,1.2,2.2
CCN1CCN(C(=S)c2ccc([N+](=O)[O-])cc2)CC1,1.4,1.8,0.5,0.2,-0.4,-0.1
CCCOc1ccc(NC(=O)CC2C(=O)Nc3ccccc3N2CC(=O)N2CCCC2)cc1 (configuration not stated),-1.6,4.9,-2.2,-0.9,-0.5,-0.3
CCN(CC)c1ccc(/C=N/NC(=O)CNC(=O)c2ccccn2)cc1,2.9,60.3*,-0.9,-0.7,-0.8,0.4
O=C(CSc1nc(-c2ccc(F)cc2)cc(C(F)(F)F)n1)Nc1ccc2c(c1)OCO2,1.4,5.7,-0.2,-0.8,-0.9,0.7
O=C(COC(=O)/C=C/c1cccc(Br)c1)NC1CCCC1,-1.8,-0.1,0.4,-1.2,1.3,-0.1
Cc1cnc(C(=O)OC(C(=O)c2c[nH]c3ccccc23)c2ccccc2)cn1 (configuration not stated),-0.2,9.0,2.3,0.9*,0.5,1.2
O=C(CSc1ccc2nnc(-c3ccc(Cl)cc3)n2n1)N1CCc2ccccc21,0.0,15.2,1.3,-1.2,0.0,-2.8
CCOc1ccc(Cl)cc1/C=N/O,-2.1,6.4,0.5,-1.3,-0.5,-1.4
CCn1c(=N)n(CC(=O)c2ccc(Br)s2)c2ccccc21,3.1,47.6*,1.0,-0.1,0.8,2.1
SMILES,hgDAF-12 ag,AHR activator,DAX1 inh-1,ssDAF-12 act,DAX1 inh-2,hcDAF12 agonist
Cc1noc(C)c1C(=O)N1CCC(C(=O)c2ccc(F)cc2F)CC1,-0.7,-2.5,0.0,-1.4,0.7,0.5
O=C(Nc1cc(Cl)ccc1-n1cncn1)c1ccc(Br)o1,-0.8,60.7*,-1.5,-0.3,0.6,3.2
COc1ccc2nc(Nc3nc(C)c(C(C)=O)s3)sc2c1,12.8*,4.5,1.3,-0.5,1.5,0.6
O=C(Cn1nc(-c2ccccc2)ccc1=O)NCCCN1CCOCC1,0.9,-1.2,-0.7,-0.1,0.0,-1.8
CCOc1cccc(C(=O)Nc2cccc(C(C)=O)c2)c1,3.0,29.7,0.1,-1.3,-0.6,-0.9
Cc1ccc(OCc2ccc(C(=O)NN)o2)c([N+](=O)[O-])c1,1.9,97.2*,0.1,-1.1,-1.1,-0.7
COc1cccc(/C=N/Nc2nc3ccccc3n3cnnc23)c1,2.1,57.5*,-0.7,-0.7,-1.8,2.9
Cc1cccn2cc(-c3ccc(S(=O)(=O)N4CCCCC4)cc3)nc12,3.5,-0.7,-0.6,-0.9,-0.9,-1.3
CC(C)(C)c1ccc(O)c(N)c1,.,48.0*,.,.,.,.
CS(=O)(=O)c1ccc2nc(NC(=O)c3cc4ccccc4o3)sc2c1,-0.3,1.2,0.7,-0.2,1.8,5.3
Cc1c(C)c2ccc(OCC(=O)Nc3nccs3)cc2oc1=O,11.3*,6.7,1.4,0.1,-2.1,5.2
CC(=O)c1sc(Nc2nc3cc4c(cc3s2)OCO4)nc1C,2.5,.,2.0,-1.7,0.6,-1.2
O=C(Cn1cnc2ccccc2c1=O)N1CCN(Cc2ccc(F)cc2)CC1,-0.5,.,-0.8,-0.8,.,-0.4
COc1ccc(OC)c(NC(=O)Nc2ccccc2C)c1,0.0,13.8,-0.7,-1.4,0.9,-1.6
O=c1[nH]c2cccnc2c2ccsc12,-2.0,2.7,0.5,-0.2,5.9*,-0.1
COC(=O)C1CCN(C(=O)CN2C(=O)NC(CC(C)C)C2=O)CC1 (configuration not stated),1.1,1.0,3.1,-1.2,0.3,0.3
COc1ccc(CNC(=O)[C@@H](NC(=O)C2CCN(C(=O)[C@@H](N)CC(C)C)CC2)C(C)C)cc1,1.6,-1.6,1.3,-0.3,3.0,1.6
O=C1C=C(c2ccc(F)nc2)C[C@@H](c2ccc3c(c2)OCO3)C1,-2.4,58.0*,-0.9,-0.8,1.6,-1.0
CCOC(=O)N1C(=O)C[C@](Sc2ccc(OC)cc2)(C(=O)N2CCCC2)[C@H]1c1ccc(OC)cc1,1.8,.,-2.0,-1.1,.,-0.1
O=C(Nc1ccccc1)c1nc[nH]c1C(=O)NCCNC(=O)c1[nH]cnc1C(=O)Nc1ccccc1,-0.9,76.0*,-1.5,-1.2,-0.9,1.3
